# In the supplement of paper PMC3334620:
# In all, about 33,000 sequences were measured (“E-score (-0.5 to 0.5)”: median about -0.054, highest 2% from about 0.35 on). Many of the other results were omitted from the sample, so the highest values are more common in it than they were.
# Molecular target: T1, Stb5 (UniProt P38699)
# T1 sequence: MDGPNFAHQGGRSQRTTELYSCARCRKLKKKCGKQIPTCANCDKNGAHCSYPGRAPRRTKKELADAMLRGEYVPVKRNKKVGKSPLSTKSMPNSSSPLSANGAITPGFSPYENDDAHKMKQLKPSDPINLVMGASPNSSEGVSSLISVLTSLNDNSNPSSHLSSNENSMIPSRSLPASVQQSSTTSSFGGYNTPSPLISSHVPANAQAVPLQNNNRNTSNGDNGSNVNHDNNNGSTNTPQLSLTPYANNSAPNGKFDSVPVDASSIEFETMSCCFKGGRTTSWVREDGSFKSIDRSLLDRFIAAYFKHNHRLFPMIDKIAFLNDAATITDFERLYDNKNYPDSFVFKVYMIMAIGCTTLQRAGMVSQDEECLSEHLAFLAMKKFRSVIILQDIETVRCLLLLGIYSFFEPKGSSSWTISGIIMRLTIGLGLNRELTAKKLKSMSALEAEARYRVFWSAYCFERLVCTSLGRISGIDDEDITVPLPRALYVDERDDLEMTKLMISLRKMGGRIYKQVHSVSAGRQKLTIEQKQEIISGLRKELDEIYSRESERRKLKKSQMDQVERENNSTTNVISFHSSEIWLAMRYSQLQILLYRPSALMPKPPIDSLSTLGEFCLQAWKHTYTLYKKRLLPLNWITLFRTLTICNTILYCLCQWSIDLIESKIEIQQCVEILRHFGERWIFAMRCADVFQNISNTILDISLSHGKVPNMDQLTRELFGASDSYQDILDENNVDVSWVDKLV
# Experiment: PBM E-score (8-mer binding enrichment) (E-score (-0.5 to 0.5)); higher = stronger / more preferred TF binding
# Conditions: protein concentration: 200 nM; construct: GST-full length
# Outline: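 Universal all-10-mer Agilent arrays, double-stranded by primer extension on fresh or once-stripped slides, were probed with about 100-200 nM GST-tagged yeast transcription factors made by PURExpress. Fluorescent anti-GST detected bound protein, and masliner normalised the scans. E-scores from the Universal PBM Analysis Suite were given to each ungapped eight-base word pooled with its reverse complement.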
row,Sequence,PBM E-score
1,CTGCTAGA,0.0321
2,CGCAGAAA,-0.114
3,CCTAACCC,0.0781
4,CGCCTGGA,-0.0581
5,CTTACCCC,0.222
6,CCGACCGC,0.284
7,GCACAGAC,0.0491
8,GCCCCGCC,0.403
9,AAACAGAG,-0.197
10,GTAAGATA,0.0697
11,CGGACACG,0.232
12,GGGCTTTA,0.326
13,TACTCCGA,0.234
14,GGGTACTA,-0.0611
15,GGTCGGAC,0.369
16,CCCCCCCG,-0.255
17,CCCCCCGA,0.14
18,CCCGGCTA,0.337
19,CCTCCGCG,0.157
20,GCCGACGA,0.308
21,AACCGCTA,0.0216
22,CACCACCG,0.21
23,ATAATCCA,-0.0209
24,AAGGCCTT,-0.163
25,TGCTGCAA,-0.177

row,Sequence,PBM E-score
1,CTGGACTC,-0.169
2,CAGATCGG,0.29
3,GGTACCGA,0.286
4,CGGTAGTC,0.18
5,AGAGTGAT,-0.258
6,CAGGTTAA,-0.0457
7,AGCCCGCG,0.334
8,AGTCCGAG,0.237
9,CGCCGGCA,0.354
10,CTCCTGTC,-0.26
11,AACGAACC,-0.116
12,TATACCGA,0.26
13,CGGGGAAA,0.385
14,CATACCGC,0.307
15,CCACTAGG,-0.166
16,TCACCGCA,0.305
17,AGCTCCTC,-0.184
18,AGCGGGGC,0.356
19,ACGCCGCA,0.354
20,GCACCGTA,0.248
21,CGTCGGAG,0.343
22,ACCCCGGG,0.392
23,ACGGGGTG,0.286
24,ATCGGGGC,0.356
25,ACCTTCAA,-0.0982

row,Sequence,PBM E-score
1,CACCGCAA,0.368
2,AGCCCCCG,0.173
3,GCACCGCC,0.377
4,GATGCCGA,0.332
5,TCCCACAA,0.0012
6,GGAGTTAC,0.365
7,AATCGCCC,-0.00317
8,AACCGCAC,0.00707
9,ACTCCCCA,-0.225
10,GAATCCGC,0.0516
11,CCACCGAA,0.117
12,AGAATGGG,-0.212
13,ACCGCCAT,0.265
14,GAGACCGC,0.311
15,TACCCACA,-0.228
16,AGATAAGC,-0.142
17,ACTGCCGC,0.311
18,ACGATATG,-0.0261
19,GGGTTATA,0.257
20,ACGATCGG,0.298
21,AGTTGCTG,-0.167
22,AGCGGAAC,0.295
23,GTCCTCAA,-0.137
24,CGCGTTCC,0.0249
25,CTAACACA,-0.0526

row,Sequence,PBM E-score
1,ATAAATCA,-0.129
2,ATGTCGGA,0.303
3,CCCCCAAG,-0.233
4,GAATAAGA,0.0303
5,ACTCAAGG,-0.223
6,CCCGCCCG,0.298
7,AATACCGT,0.438
8,CCACCGCG,0.3
9,TGCCTCCA,-0.237
10,ACCGACAT,0.322
11,ACTGCGGC,0.168
12,GAGCAAGC,-0.168
13,CACCAACG,0.0702
14,CGATAACC,0.16
15,CGGAGCTC,0.249
16,GGGGGTGA,-0.123
17,ATAAGACG,-0.111
18,AGTCGAAT,-0.199
19,CGGTCCTA,0.448
20,CTGTCCGA,0.201
21,GGTGTTAA,0.447
22,ACCGCTAA,0.263
23,GCGGTGAA,0.345
24,TCGCGCAA,-0.136
25,AAATCCGA,0.332

row,Sequence,PBM E-score
1,GCGGCGGA,0.333
2,CATAGAAG,-0.126
3,AGCACCAG,-0.177
4,ATACCTCG,-0.173
5,AAACCGGC,0.268
6,AATGCCCG,0.362
7,AGCGGTCA,0.29
8,GGGCAGTA,-0.0652
9,GACAAAGA,-0.0701
10,AGCGCCGC,0.41
11,CGTCGGTA,0.357
12,CATGTGCC,-0.177
13,CCCGCGGG,0.361
14,GTCCGAGA,0.184
15,CGCAATAC,-0.0062
16,AAAAGCCG,0.38
17,GACCGACA,0.341
18,AGGCGGGA,0.234
19,AAAAAGCT,-0.205
20,AGTCCCGC,0.358
21,ACAGCGTA,-0.0758
22,CGGCCATA,0.376
23,AAGGTGAT,0.117
24,CGGTACTA,0.474
25,CGTTCCGA,0.00452

row,Sequence,PBM E-score
1,CCAAGGTA,-0.11
2,AGCTGTGA,-0.266
3,GGGTGTCA,-0.073
4,ACCAGATC,-0.153
5,AACCCTGG,-0.284
6,CTGCGTCA,-0.121
7,ATAAAGCG,0.236
8,ACCACAGA,-0.0655
9,CAAAATCG,-0.0979
10,CGCCAGGA,-0.17
11,CGCCGCGC,0.368
12,GGTGAAGA,0.0224
13,CCCTGGAG,-0.234
14,CCAATGCG,-0.208
15,CAAGCGGG,0.273
16,GGATAGGA,-0.00719
17,ATCGGGGA,0.307
18,GGGTGGTA,-0.0756
19,CAGACCGG,0.272
20,CAACGAAC,0.079
21,AGACCGTC,0.252
22,GGTGCCGA,0.292
23,ATCGGTGC,0.324
24,GGACGGTA,0.241
25,AGCTCTCC,-0.325

row,Sequence,PBM E-score
1,CTGGTGCC,0.0505
2,TCCAGAGA,-0.208
3,AGGCCCCA,-0.255
4,CCCGCGGC,0.333
5,GCGGTGGA,0.177
6,GTCATTGA,-0.109
7,ATTGAGCC,0.0599
8,CCAGAGGG,-0.0691
9,AATTACCG,0.395
10,CGGTATTC,0.275
11,CGGGGCTA,0.454
12,ATGATGGC,-0.19
13,CGCCGGAC,0.396
14,CCGCGCGC,0.281
15,CAATTAAA,-0.00358
16,CATATCAC,0.0389
17,ACCCCCCA,-0.204
18,AACGGACG,0.224
19,ATAATGCC,0.386
20,GGCGGACC,0.412
21,CCGCCAGC,0.356
22,ACACCGCA,0.44
23,CCCATTAG,-0.361
24,CGCGGTAA,0.343
25,CGCTATTA,0.357

row,Sequence,PBM E-score
1,AAAAACCC,0.226
2,ACCACCAT,-0.138
3,AGGTGTTA,0.381
4,ACCGCTAC,0.395
5,GGATTGAC,-0.0821
6,ACGGCGAG,0.043
7,AGACCGAG,0.177
8,CTAAACCC,0.233
9,CAATTCGC,0.0656
10,AAGTTCCG,0.373
11,GGGTCCCA,-0.0448
12,CCGACCCA,0.369
13,GGTGCTAA,0.358
14,AGCGACGG,0.245
15,CTCGTCCA,-0.102
16,GAGCGGCA,0.357
17,AAGCGGGG,0.296
18,GACGGCGC,0.199
19,ACGGACCG,0.297
20,AATCGGTA,0.262
21,CGTGTTAG,0.0849
22,GAACTCAC,-0.221
23,AATGGTTC,0.00524
24,AGACCAGA,-0.27
25,AATCACTA,-0.155

row,Sequence,PBM E-score
1,ACGGGGCA,0.159
2,CGGTTGTA,0.309
3,CCGCCCGC,0.362
4,AGGGGCGG,0.36
5,AAGGCCGG,0.407
6,AACCGGAC,0.28
7,CGGTGCCA,0.414
8,ACGCCGGC,0.389
9,CAGCACTG,-0.172
10,GCTTGGCC,0.143
11,AGTTCCGC,0.361
12,AACCTAGC,-0.17
13,CCATTGCG,0.116
14,AGCCCGCT,0.317
15,CAGCTGGG,-0.0897
16,ACGCCAGC,-0.181
17,CCTCTATA,-0.232
18,GCAGTTGA,-0.177
19,CCCCCCGC,0.068
